# Source: article PMC11062922 (Nature Chemical Biology, 2023)
# Like-named read-outs stand apart in the source and are kept apart here.
# Columns and labels:
# SIK2 = settings: read-out: apparent Kd, n = 1
# STK3 = settings: read-out: apparent Kd, n = 1
substance,measurement,setting,value
Lestaurtinib,potency estimated from few doses,"SIK2; compound concentrations:100 nM and 1000 nM (sheet 'Lestaurtinib' of Supplementary Table 1),run:Lestaurtinib_02584_R3,Plate:MR017",53.4 nM
same,potency estimated from few doses,"SIK2; compound concentrations:100 nM and 1000 nM (sheet 'Lestaurtinib' of Supplementary Table 1),run:Lestaurtinib_02601_R2,Plate:MR018",94.3 nM
same,potency estimated from few doses,"SIK2; compound concentrations:100 nM and 1000 nM (sheet 'Lestaurtinib' of Supplementary Table 1),run:Lestaurtinib_02601_R3,Plate:MR018",40.2 nM
same,potency estimated from few doses,"SIK2; compound concentrations:100 nM and 1000 nM (sheet 'Lestaurtinib' of Supplementary Table 1),run:Lestaurtinib_02606_R1,Plate:MR019",51.2 nM
same,potency estimated from few doses,"SIK2; compound concentrations:100 nM and 1000 nM (sheet 'Lestaurtinib' of Supplementary Table 1),run:Lestaurtinib_02606_R2,Plate:MR019",45.6 nM
same,potency estimated from few doses,"SIK2; compound concentrations:100 nM and 1000 nM (sheet 'Lestaurtinib' of Supplementary Table 1),run:Lestaurtinib_02624_R1,Plate:MR020",51.5 nM
same,potency estimated from few doses,"SIK2; compound concentrations:100 nM and 1000 nM (sheet 'Lestaurtinib' of Supplementary Table 1),run:Lestaurtinib_02624_R2,Plate:MR020",49.5 nM
same,potency estimated from few doses,"SIK2; compound concentrations:100 nM and 1000 nM (sheet 'Lestaurtinib' of Supplementary Table 1),run:Lestaurtinib_02624_R3,Plate:MR020",46.5 nM
same,potency estimated from few doses,"SIK2; compound concentrations:100 nM and 1000 nM (sheet 'Lestaurtinib' of Supplementary Table 1),run:Lestaurtinib_02724_R1,Plate:MR021",73.9 nM
same,potency estimated from few doses,"SIK2; compound concentrations:100 nM and 1000 nM (sheet 'Lestaurtinib' of Supplementary Table 1),run:Lestaurtinib_02724_R2,Plate:MR021",44.8 nM
same,potency estimated from few doses,"SIK2; compound concentrations:100 nM and 1000 nM (sheet 'Lestaurtinib' of Supplementary Table 1),run:Lestaurtinib_02724_R3,Plate:MR021",50.5 nM
same,potency estimated from few doses,"SIK2; compound concentrations:100 nM and 1000 nM (sheet 'Lestaurtinib' of Supplementary Table 1),run:Lestaurtinib_02741_R1,Plate:MR023",57.2 nM
same,potency estimated from few doses,"SIK2; compound concentrations:100 nM and 1000 nM (sheet 'Lestaurtinib' of Supplementary Table 1),run:Lestaurtinib_02741_R2,Plate:MR023",71.3 nM
same,potency estimated from few doses,"SIK2; compound concentrations:100 nM and 1000 nM (sheet 'Lestaurtinib' of Supplementary Table 1),run:Lestaurtinib_02741_R3,Plate:MR023",54.5 nM
same,potency estimated from few doses,"SIK2; compound concentrations:100 nM and 1000 nM (sheet 'Lestaurtinib' of Supplementary Table 1),run:Lestaurtinib_02748_R1,Plate:MR024",48.8 nM
same,potency estimated from few doses,"SIK2; compound concentrations:100 nM and 1000 nM (sheet 'Lestaurtinib' of Supplementary Table 1),run:Lestaurtinib_02748_R2,Plate:MR024",56.4 nM
same,potency estimated from few doses,"SIK2; compound concentrations:100 nM and 1000 nM (sheet 'Lestaurtinib' of Supplementary Table 1),run:Lestaurtinib_02748_R3,Plate:MR024",51.6 nM
same,potency estimated from few doses,"SIK2; compound concentrations:100 nM and 1000 nM (sheet 'Lestaurtinib' of Supplementary Table 1),run:Lestaurtinib_02752_R2,Plate:MR025",56 nM
same,potency estimated from few doses,"SIK2; compound concentrations:100 nM and 1000 nM (sheet 'Lestaurtinib' of Supplementary Table 1),run:Lestaurtinib_02752_R3,Plate:MR025",56 nM
same,potency estimated from few doses,"SIK2; compound concentrations:100 nM and 1000 nM (sheet 'Lestaurtinib' of Supplementary Table 1),run:Lestaurtinib_02765_R1,Plate:MR026",49.7 nM
same,potency estimated from few doses,"SIK2; compound concentrations:100 nM and 1000 nM (sheet 'Lestaurtinib' of Supplementary Table 1),run:Lestaurtinib_02765_R2,Plate:MR026",91.3 nM
same,potency estimated from few doses,"SIK2; compound concentrations:100 nM and 1000 nM (sheet 'Lestaurtinib' of Supplementary Table 1),run:Lestaurtinib_02766_R1,Plate:MR027",43.3 nM
same,potency estimated from few doses,"SIK2; compound concentrations:100 nM and 1000 nM (sheet 'Lestaurtinib' of Supplementary Table 1),run:Lestaurtinib_02766_R2,Plate:MR027",26.9 nM
same,potency estimated from few doses,"SIK2; compound concentrations:100 nM and 1000 nM (sheet 'Lestaurtinib' of Supplementary Table 1),run:Lestaurtinib_02768_R2,Plate:MR028",45.1 nM
same,potency estimated from few doses,"SIK2; compound concentrations:100 nM and 1000 nM (sheet 'Lestaurtinib' of Supplementary Table 1),run:Lestaurtinib_02768_R3,Plate:MR028",47.4 nM
same,potency estimated from few doses,"SIK2; compound concentrations:100 nM and 1000 nM (sheet 'Lestaurtinib' of Supplementary Table 1),run:Lestaurtinib_02795_R1,Plate:MR022",59.7 nM
same,potency estimated from few doses,"SIK2; compound concentrations:100 nM and 1000 nM (sheet 'Lestaurtinib' of Supplementary Table 1),run:Lestaurtinib_02795_R2,Plate:MR022",62.3 nM
same,potency estimated from few doses,"SIK2; compound concentrations:100 nM and 1000 nM (sheet 'Lestaurtinib' of Supplementary Table 1),run:Lestaurtinib_02795_R3,Plate:MR022",165 nM
same,potency estimated from few doses,"SIK2; compound concentrations:100 nM and 1000 nM (sheet 'Lestaurtinib' of Supplementary Table 1),run:Lestaurtinib_02802_R1,Plate:MR029",49.8 nM
same,potency estimated from few doses,"SIK2; compound concentrations:100 nM and 1000 nM (sheet 'Lestaurtinib' of Supplementary Table 1),run:Lestaurtinib_02802_R2,Plate:MR029",52.5 nM
same,potency estimated from few doses,"SIK2; compound concentrations:100 nM and 1000 nM (sheet 'Lestaurtinib' of Supplementary Table 1),run:Lestaurtinib_02802_R3,Plate:MR029",25.3 nM
same,potency estimated from few doses,"SIK2; compound concentrations:100 nM and 1000 nM (sheet 'Lestaurtinib' of Supplementary Table 1),run:Lestaurtinib_02896_R2,Plate:MR030",44.8 nM
same,potency estimated from few doses,"SIK2; compound concentrations:100 nM and 1000 nM (sheet 'Lestaurtinib' of Supplementary Table 1),run:Lestaurtinib_03172_R1,Plate:MR031",46.2 nM
same,potency estimated from few doses,"SIK2; compound concentrations:100 nM and 1000 nM (sheet 'Lestaurtinib' of Supplementary Table 1),run:Lestaurtinib_03172_R2,Plate:MR031",51.4 nM
same,potency estimated from few doses,"SIK2; compound concentrations:100 nM and 1000 nM (sheet 'Lestaurtinib' of Supplementary Table 1),run:Lestaurtinib_03172_R3,Plate:MR031",49.5 nM
same,potency estimated from few doses,"SIK2; compound concentrations:100 nM and 1000 nM (sheet 'Lestaurtinib' of Supplementary Table 1),run:Lestaurtinib_03252_R2,Plate:MR032",34.3 nM
same,potency estimated from few doses,"SIK2; compound concentrations:100 nM and 1000 nM (sheet 'Lestaurtinib' of Supplementary Table 1),run:Lestaurtinib_03260_R1,Plate:MR033",77.2 nM
same,potency estimated from few doses,"SIK2; compound concentrations:100 nM and 1000 nM (sheet 'Lestaurtinib' of Supplementary Table 1),run:Lestaurtinib_03260_R3,Plate:MR033",54.9 nM
same,potency estimated from few doses,"STK3; compound concentrations:100 nM and 1000 nM (sheet 'Lestaurtinib' of Supplementary Table 1),run:Lestaurtinib_02339_R1,Plate:MR001",36.6 nM
same,potency estimated from few doses,"STK3; compound concentrations:100 nM and 1000 nM (sheet 'Lestaurtinib' of Supplementary Table 1),run:Lestaurtinib_02339_R2,Plate:MR001",36.6 nM
same,potency estimated from few doses,"STK3; compound concentrations:100 nM and 1000 nM (sheet 'Lestaurtinib' of Supplementary Table 1),run:Lestaurtinib_02364_R1,Plate:MR002",36.5 nM
same,potency estimated from few doses,"STK3; compound concentrations:100 nM and 1000 nM (sheet 'Lestaurtinib' of Supplementary Table 1),run:Lestaurtinib_02364_R3,Plate:MR002",51.5 nM
